The list is not random: actives were taken first. Their share in the collection is about 2.6%.
Cruzain inh Det: blocks cruzain activity in presence of Triton detergent; purified cruzain, Z-FR-AMC fluorescence, 0.01% Triton; Potency, µM, without a hit: max response, negative = inhibition, actives largely listed as inhibitors; hit rate 0.43% among 200,000; AID 1478;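 also: plate controls were neutral wells for no effect and buffer without enzyme for full effect; nearly all actives have a fitted effect of over 40% in size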
Target sequence (P25779 123-467 limits assumed): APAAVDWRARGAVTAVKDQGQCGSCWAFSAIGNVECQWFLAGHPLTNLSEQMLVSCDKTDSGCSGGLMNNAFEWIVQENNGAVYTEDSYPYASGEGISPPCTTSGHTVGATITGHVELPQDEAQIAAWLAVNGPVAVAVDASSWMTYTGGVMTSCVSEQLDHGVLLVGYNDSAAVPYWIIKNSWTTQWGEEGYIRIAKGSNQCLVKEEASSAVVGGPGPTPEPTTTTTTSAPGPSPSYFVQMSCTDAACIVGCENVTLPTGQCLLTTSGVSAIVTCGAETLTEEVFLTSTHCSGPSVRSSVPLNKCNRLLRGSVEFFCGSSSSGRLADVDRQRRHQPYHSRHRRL
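Purified cruzain (1.5 nM final) was preincubated with compounds for 15 min at room temperature in 100 mM sodium acetate pH 5.5, 5 mM DTT, 0.01% Triton X-100. Reaction started with 2 uM Z-FR-AMC; AMC fluorescence change over 60 s gave activity.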
Cruzain noTriton: cruzain (T. cruzi) inhibition without detergent. P25779. purified cruzain, Z-FR-AMC fluorescence, no detergent. Potency, µM, without a hit: max response, negative = inhibition, actives largely listed as inhibitors. hit rate 2.3% among 200,000;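 also: plate controls were enzyme without inhibitor for no effect and buffer without enzyme for full effect; nearly all actives have a fitted effect of over 40% in size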
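Detergent-free condition (0.00005% Triton X-100) in acetate buffer pH 5.5 with DTT. 1.5 nM enzyme and compound were pre-mixed 15 min, then 2 uM Z-FR-AMC substrate added; reaction progress from fluorescence change between first and third reads (60 s).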
* marks the source's active call; other numbers are inactive results; ? = inconclusive; ! = not active in a repeat. Calls follow the shape of the dose curve; as a rule, active = well fitted curve in the direction sought with a large enough effect; inconclusive = small, poorly fitted or top-dose-only effect, or another doubt; inactive = no such curve, though single readings can be large; an effect the other way counts as inactive or inconclusive. Potency is read from the fitted curve at half-maximal effect.

SMILES | Cruzain inh Det | Cruzain noTriton
O=C(COC(=O)CN1C(=O)c2ccccc2C1=O)Nc1ncc(Cl)cc1Cl | -6% | -20%
Cc1cccc(-c2nnc(NC(=O)c3cccs3)s2)c1 | 0% | 16µM*
CCOc1ccccc1NC(=O)C1=C(C)Nc2ncnn2C1c1ccco1 (stereo not given) | -1% | -4%
Cc1cc(C)c(C#N)c(OCC(=O)c2ccccc2)n1 | -6% | -6%
Cn1c(=O)c2c(nc(SCC(=O)Nc3ccc(OC(F)(F)F)cc3)n2Cc2cccc(C(F)(F)F)c2)n(C)c1=O | 0% | -8%
O=c1[nH]c2cc(Cl)ccc2c(O)c1-c1cccc(Oc2ccccc2)c1 | 5% | 3.2µM*
CCOc1ccc(-c2nn(-c3ccccc3)cc2/C=C2\SC(=S)N(C3CCS(=O)(=O)C3)C2=O)cc1 (stereo not given) | -12% | 7.9µM*
CC1=C(C)CS(=O)N(c2ccc(S(N)(=O)=O)cc2)C1 (stereo not given) | 16µM* | 16µM*
O=C1NCCN1Cc1cccc(Cl)c1 | 0% | 13µM*
O=C(NNS(=O)(=O)c1ccccc1)c1cc2cc3ccccc3nc2s1 | -7% | -7%
Cc1cc(NC(=O)c2cc(-c3ccc(C)s3)nc3ccccc23)no1 | -8% | -1%
O=C(Cn1c(=O)n(-c2ccccc2Cl)c(=O)c2sc3ccccc3c21)N1CCCC1 | 0% | 2%
Cc1ccc2c(Cl)c(C(=O)Nc3ccc4c(c3)OCO4)sc2c1 | -3% | 20µM*
C[C@]12C[C@H](O)CC(CO)(CO)C1[C@H](O)C[C@@]13CC4[C@@H](CC12)[C@@]4(C)C3 (stereo not given in full) | -1% | 4%
COC(=O)c1c(NC(=O)Nc2ccc(Cl)cc2)sc(C)c1C | 0% | 25µM*!
O=c1c(-c2ccc(F)cc2)nc2cnc(N3CCOCC3)nc2n1C1CC1 | 0% | 1%
Cc1ccc(NC(=O)c2sc3ccccc3c2Cl)nc1 | 0% | -11%
O=C(Nc1ccc(Cl)cc1)[C@@H]1[C@@H]2C(=O)N(c3ccc(Cl)cc3)C(=O)[C@@H]2[C@H]2C=CC=NN21 | -5% | 20µM*
Cc1ccc2ccc3cc(C(=O)Nc4ccc(C)c(F)c4)nc3c2[nH]1 | 8.9µM* | ?
COc1cc2c(cc1NC(=O)/C=C/c1ccc([N+](=O)[O-])cc1)oc1ccccc12 | -2% | 5µM*
COc1ccc(NC(=O)c2cn(-c3ccccc3)nc2-c2ccc(C)cc2)cc1 | -5% | -19%
CC(C)[C@H](NC(=O)OCc1ccccc1)C(=O)N[C@H](C=O)Cc1ccccc1 | 0.032µM* | 0.032µM*
COc1ccc(OC)c(NC(=O)c2cc(=O)c3c(C)cc(C)cc3o2)c1 | -1% | -15%
Cc1cccc(N(C)c2nc3ccc(C(=O)c4ccccc4)cc3n3c(C)nnc23)c1 | -4% | -15%
CCOc1ccc2nc(Cl)c(C3CC(c4ccccc4)=NN3C(=O)CCC(=O)O)cc2c1 (stereo not given) | -1% | -3%
SMILES | Cruzain inh Det | Cruzain noTriton
N#CCCCS(=O)(=O)c1nnnn1-c1ccc(F)cc1Br | 3% | 0%
O=C(CSc1nc2c(c(=O)[nH]1)CCC2)Nc1cccc(Cl)c1 | 4% | -3%
CCCCCn1c(N)c(C(=O)NCc2cccs2)c2nc3ccccc3nc21 | 0% | 4%
COc1cccc(CNC(=O)N2CCc3c(sc4c3CCCC4)C2c2ccc(F)cc2)c1 (stereo not given) | -2% | 6.3µM*
CCOc1ccc(-c2nn(-c3ccccc3)cc2/C=C2\SC(N)=NC2=O)cc1C | -1% | 8%
COc1ccccc1[C@@H]1C(c2cccc(C)c2)=NN(c2ccccc2)[C@H]1C(=O)N1CCOC1=O | -4% | 16µM*
Cc1ccc2c(CC(=O)Nc3ccc(N4CCN(C)CC4)cc3C)coc2c1 | 1% | 25µM*
Cn1c(C(=O)Nc2ccc3c(c2)OCCO3)cc2sccc21 | -9% | ?
CCOC(=O)C(Cc1c[nH]c2ccccc12)NC(=O)COc1ccc(Cl)c(C)c1 (stereo not given) | -10% | 2%
COC(=O)c1c(NC(=O)COC(=O)CNC(=O)C2CCCCC2)sc(C)c1C | 4µM* | 10µM*
CC(C)c1ccc(NC(=O)c2cnc3sc(N4CCOCC4)nn3c2=O)cc1 | 8% | -2%
COCCN1Cc2c(sc(C)c2C)N(C(=O)c2ccccc2)C1 | -4% | 7%
N#Cc1cnn2cc(-c3ncc(C(F)(F)F)cc3Cl)cnc12 | 1% | 1%
CN(C)S(=O)(=O)c1ccc(N2CCCC2)c(C(=O)Nc2nc(-c3ccc(F)c(F)c3)cs2)c1 | -4% | -12%
CN(C)c1ccc(CNC(=O)[C@@]2(C)C=C[C@@H](Cc3ccccc3)N2C)cc1 | -2% | 2%
CCc1ccc(OCCSc2nc3ccccc3n2CC(=O)N2CCCCC2)cc1 | -5% | 14%
CC12CCC(C(=O)N(CSC(=S)N/N=C\c3ccccc3O)C1=O)C2(C)C (stereo not given) | -19% | ?
O=[N+]([O-])c1ccc(Cl)c(/C=N/N2CCN(Cc3ccc(Cl)cc3)CC2)c1 | -7% | -3%
O=C(c1ccccc1)c1ccc(OCCCN2CCCCC2)cc1 | 4% | 7%
COc1ccc(NS(=O)(=O)c2ccc3nc(COc4cccc5ccccc45)[nH]c3c2)cc1 | -2% | 32µM*
O=C(NCc1ccccc1)C12CN(Cc3ccccc3)CC1C(c1cccc([N+](=O)[O-])c1)=NO2 (stereo not given) | 4% | -26%
CCOc1ccc(CNC(=O)c2cc3ccccn3n2)cc1 | -1% | 3%
N#CC(=NCCO)C1=C(O)c2ccccc2C1=O | 2% | -2%
N#CC1=C(N)n2c(s/c(=C\c3cccs3)c2=O)=C(C#N)C1c1cccs1 (stereo not given) | -24% | 25µM*
C/C=C/C1=Cc2ccccc2C(C(C(=O)OC)C(=O)OC)N1C(=O)OC (stereo not given) | 2% | 4%
SMILES | Cruzain inh Det | Cruzain noTriton
Cc1cc(N2CCCCC2)nc2ccc(NC(=O)CCC(=O)N3CCN(c4cccc(Cl)c4)CC3)cc12 | 16µM* | ?
Oc1ccc(Br)cc1-c1cc(-c2ccc(Cl)cc2)n[nH]1 | 8% | 32µM*
COC(=O)c1sccc1NC(=S)N1CCN(c2cccc(C)c2C)CC1 | -2% | 16µM*
Oc1ccc(CN2CCCc3ccccc32)c2cccnc12 | -6% | 25µM*
COc1ccccc1/C=C(/CC(=O)NCc1ccc(F)cc1)c1nc2ccccc2s1 | -7% | 16µM*
COc1ccc(NC(=O)Cn2nnc(-c3nc(-c4ccncc4)no3)c2N)cc1OC | -3% | 11%
O=[N+]([O-])c1cc(S(=O)(=O)N2CCCC2)ccc1NN=C1CCCCC1 | 1% | 19%
Cc1cc(C)c(Cn2cnc3nc4c(cc3c2=O)CCCC4)c(C)c1 | -2% | -1%
CCC(/C=N/Nc1ccc(S(=O)(=O)N2CCCC2)cc1[N+](=O)[O-])CC | -1% | 20µM*
CC(C)COc1ccc(C(=O)Nc2scc(-c3ccc(Cl)cc3Cl)c2C(N)=O)cc1 | -18% | 10µM*
COc1cc(CN2CCN(S(=O)(=O)c3ccc(NC(C)=O)cc3)CC2)cc(OC)c1OC | 0% | -1%
COc1ccc(-c2nsc(NC(=O)c3cccc(OC)c3)n2)cc1 | -7% | 0%
CCOC(=O)C(=O)c1csc(NC(=O)COc2ccc(N(C)S(=O)(=O)c3ccc(F)cc3)cc2)n1 | -3% | -4%
CCC(=O)N1CCc2cc(S(=O)(=O)NCCC(=O)Nc3ccc(CC)cc3)ccc21 | -3% | -1%
CCC1CSC(Nc2ccc(C(=O)/C=C/c3ccc(Br)cc3)cc2)=N1 (stereo not given) | -11% | 25µM*
COc1ccccc1NC(=O)c1cnc(Nc2ccccc2OC)c2ccccc12 | -10% | ?
O=C(NCc1ccccc1)c1cccn1-c1nnc(N2CCCC2)s1 | 0% | -2%

Screens: PubChem, National Center for Advancing Translational Sciences (NCATS)
